Screens from PubChem.
Most compounds without a hit are left out; they make up all but 0.85% or so of the library.
mIDH1 inhibitor: inhibitors of human mutant IDH1 R132H | O75874 | IDH1-R132H enzyme, NADPH consumption, diaphorase/resazurin fluorescence | Potency, µM (top dose mostly 76.6 µM), usual class: inhibitors | hit rate 0.093% among 390,000; also: nearly all actives have a fitted effect of over 65% in size
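IDH1-R132H (0.5 ug/mL dispensed) in pH 7.5 Tris buffer was preincubated 30 min with compound, then given a substrate mix of 0.016 mM NADPH and 2 mM alpha-KG for 80 min at room temperature; remaining NADPH was read by diaphorase/resazurin fluorescence.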
pAkt inh: blocks phosphorylation of Akt. Neuro2A IGF-stimulated pAkt S473 HTRF, 20 min; hits give low values. activity change, % for hits at 50 µM. hit rate 0.32% among 360,000. AID 651550; in the data active = activity change below about -80%; inconclusive = mostly about -51% to -80%
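Neuro2A cells in DMEM with 0.5% FBS, overnight at 37 deg C, given compound at single 50 µM final, then IGF (6 nM final) for 20 min at 37 deg C. Lysed; phospho-Akt Ser473 by HTRF after 24 h, 665/615 ratio.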
GLS inh: glutaminase GLS (human) inhibition. Potency, µM (highest dose often 45.5 µM), hits mostly inhibitors. GLS enzymatic activity, qHTS titration. O94925. hit rate 0.21% among 410,000. AID 624170
Target sequence (O94925 whole entry, looked up): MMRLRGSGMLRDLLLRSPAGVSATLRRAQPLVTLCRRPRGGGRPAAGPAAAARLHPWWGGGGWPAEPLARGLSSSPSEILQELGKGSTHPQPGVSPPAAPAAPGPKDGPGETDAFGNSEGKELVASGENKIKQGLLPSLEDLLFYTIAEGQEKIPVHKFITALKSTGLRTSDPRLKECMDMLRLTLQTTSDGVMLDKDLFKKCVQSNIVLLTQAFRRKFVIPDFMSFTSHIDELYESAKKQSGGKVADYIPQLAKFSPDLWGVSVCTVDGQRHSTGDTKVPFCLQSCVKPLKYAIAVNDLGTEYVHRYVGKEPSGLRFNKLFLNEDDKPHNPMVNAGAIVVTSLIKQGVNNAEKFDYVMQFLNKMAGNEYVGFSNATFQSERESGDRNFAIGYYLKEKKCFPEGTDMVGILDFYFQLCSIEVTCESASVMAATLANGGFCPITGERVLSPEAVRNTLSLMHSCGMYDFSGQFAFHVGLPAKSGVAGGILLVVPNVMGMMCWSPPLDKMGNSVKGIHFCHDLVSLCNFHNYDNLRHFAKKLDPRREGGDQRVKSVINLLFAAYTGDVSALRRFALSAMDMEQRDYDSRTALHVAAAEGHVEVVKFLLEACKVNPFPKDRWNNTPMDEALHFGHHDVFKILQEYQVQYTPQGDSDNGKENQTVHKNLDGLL
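Compounds were pin-transferred onto hKGA, after which L-glutamine (1 mM solution) and a detection mix of glutamate oxidase, HRP and Amplex Red were added. Initial and 30 min RT fluorescence reads were collected.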
Mm-Cpn inhibitor: M. maripaludis TRiC chaperonin inhibition; purified Mm-Cpn ATPase, ADP Transcreener TR-FRET; Potency, µM (doses to about 76.9 µM), usual class: inhibitors; hit rate 0.031% among 330,000; AID 504842; also: nearly all actives have a fitted effect of over 80% in size
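Quantitative HTS used 25 nM Mm-CPN and 10 uM ATP in magnesium/KCl Tris buffer, pH 7.4, with 1 mM DTT. Hydrolysis ran 30 min at 37°C; ADP was read by HTRF.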
Glioma ERSR ind: induces the endoplasmic reticulum stress response in human glioma cells; U87-MG GRP78 promoter luciferase reporter, 16 h; Potency, µM, usual class: activators; hit rate 0.02% among 420,000; AID 602332; also: series mostly up to about 76 µM; nearly all actives have a fitted effect of over 35% in size
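Stably transfected U87-MG glioma cells carrying a GRP78-based luciferase sensor; 16 h compound incubation. Luminescence end-point read 10 min after Bright-Glo addition at room temperature.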
CCT modulator: changes cytosolic chaperonin activity; purified chaperonin ATPase assay, HTRF ADP detection, 30 min; activity change, % (concentration not given with the values), hits read low; hit rate 0.3% among 360,000; AID 651819; in the data active = activity change below about -30%
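TRiC (40 or 20 nM final, by batch activity) in 30 mM Tris pH 7.4, 100 mM KCl, 5 mM MgCl2, 1 mM DTT was treated with compound at 76 uM single dose, then 10 uM ATP, 30 min at 37 °C. ADP was read by HTRF Transcreener.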
Hits are given with their value; – = inactive; ? = inconclusive; · = not tested or not shown. Unless noted, calls follow the shape of the dose curve; as a rule, active = well fitted curve in the direction sought with a large enough effect; inconclusive = small, poorly fitted or top-dose-only effect, or another doubt; inactive = no such curve, though single readings can be large; an effect the other way counts as inactive or inconclusive.

SMILES | mIDH1 inhibitor | pAkt inh | GLS inh | Mm-Cpn inhibitor | Glioma ERSR ind | CCT modulator
CCC(C)NC(=O)CSC1=Nc2ccccc2C2=NC(c3ccccc3)C(=O)N12 (configuration not stated) | – | – | 12.6µM | – | – | –
COc1ccccc1CC(=O)N1CCN(c2cccc(C(F)(F)F)c2)CC1 | – | – | – | – | – | -34.1
COc1ccc(N2C(=O)CC(N3CCN(c4ccccc4)CC3)C2=O)cc1 (configuration not stated) | – | – | – | – | – | –
N=C1/C(=C/c2ccc(-c3cccc(C(=O)O)c3)o2)C(=O)N=C2SC=C(c3ccccc3)N12 | – | – | 22µM | – | – | –
CCCCCc1nc(-c2nonc2N)no1 | – | -120.3% | – | – | – | –
Cc1ccccc1-c1nn(-c2ccc(F)cc2F)cc1CNCCCN(C)C | – | – | 10µM | – | – | –
COC(=O)c1cc(S(=O)(=O)N2CCOCC2)ccc1Sc1ccccc1N | – | -98.9% | – | – | – | –
Cn1c(N)c(C(=O)COC(=O)c2cc(-c3ccco3)nc3ccccc23)c(=O)n(C)c1=O | – | – | 7.9µM | – | – | –
O=C(Cc1c[nH]c2ccccc12)NCc1ccc2c(c1)OCO2 | – | · | – | – | – | -38
Nc1ccc(-c2nc3cc(N)ccc3s2)cc1 | – | – | – | – | – | -42
O=C(CCS(=O)(=O)c1ccc(Br)cc1)N1CCN(c2ccccc2)CC1 | – | – | – | – | – | –
CO/N=C(/C(=O)N[C@@H]1C(=O)N2C(C(=O)O)=C(CSc3cnns3)CS[C@H]12)c1csc(N)n1 | · | · | 31.6µM | · | – | ·
CC(=O)c1c(C)nc(C)nc1NC(=O)C(C)C | – | -124% | – | – | – | –
CCn1c(SCC(=O)NCCOC)nc2sc3c(c2c1=O)CCCC3 | – | -80.5% | – | – | – | –
COc1ccccc1CN1CCC(n2cc(C(=O)N3CCCCC3)nn2)CC1 | · | · | · | · | – | ·
Cc1cc(C)n(CC(=O)N2CCC(n3c(C(C)C)nc4cccnc43)CC2)n1 | · | · | · | · | – | ·
C=CCn1c(Sc2nnc(C)s2)nc2c1c(=O)[nH]c(=O)n2C | – | -124.5% | – | – | – | –
O=C(NCCOC(=O)c1cccs1)c1cccnc1 | – | – | – | – | – | –
COc1ccc(OC)c(CN2CCCC(c3nc(-c4ccncc4)ncc3-c3ccccc3C)C2)c1 (configuration not stated) | · | · | · | · | – | ·
COc1ccc(-c2noc(CCC(=O)N3CCN(c4ccccc4OC)CC3)n2)cc1 | – | – | – | – | – | -39
CCC1(C2CCN(C(=O)c3coc4c3C(=O)CCC4)CC2)NC(=O)N(CCc2scnc2C)C1=O (configuration not stated) | · | · | · | · | – | ·
COc1ccccc1N1CCN(c2nc(CNC(=O)C3CC34CCCC4)nc3ccccc23)CC1 (configuration not stated) | · | · | · | · | – | ·
Cc1onc(-c2ccccc2)c1C(=O)Nc1cccc2nsnc12 | – | -120% | – | – | – | –
Nc1ccc(Nc2ccccc2N)cc1 | – | – | – | – | – | –
Cc1ccc(/C=C2/Sc3ccc(C(=O)NCc4ccccn4)cc3NC2=O)cc1 | – | – | 17.8µM | – | – | –
SMILES | mIDH1 inhibitor | pAkt inh | GLS inh | Mm-Cpn inhibitor | Glioma ERSR ind | CCT modulator
Cc1ccc2sc(-c3ccc(N)cc3)nc2c1 | – | · | – | · | – | ·
Cc1ncc2c(c1CNC(=O)c1ccc3c(c1)OCO3)CCN(C(=O)/C=C/c1ccc(Cl)cc1)C2 | · | · | · | · | – | ·
CCN(CC)S(=O)(=O)c1ccc(C(=O)NC(=S)N2CCN(c3ccccc3O)CC2)cc1 | – | – | – | · | – | -52
Cc1nc(SCC(=O)Nc2ccccc2C(F)(F)F)c(C#N)c(C)c1CC(=O)c1ccc(Br)cc1 | · | · | · | – | · | ·
COc1ccc(NC(=O)c2cc3cccc(OC)c3oc2=Nc2ccc(C(=O)O)cc2)cc1OC | – | – | 6.31µM | – | – | –
CCN(CC)S(=O)(=O)c1cccc(C(=O)NCCc2ccccc2)c1 | – | · | – | · | – | –
COc1cc(/C=N/NC(=O)NC23CC4CC(CC(C4)C2)C3)ccc1O | – | – | 7.9µM | – | – | –
S=c1[nH]nc(-c2ccccn2)n1/N=C/c1cccs1 | – | – | – | – | – | -32.2
CCC[C@]1(CCc2ccccc2)CC(O)=C([C@H](CC)c2cccc(NS(=O)(=O)c3ccc(C(F)(F)F)cn3)c2)C(=O)O1 | · | · | – | · | – | ·
COc1ccc2cc3cc(C(=O)NCc4ccccc4OC)oc3nc2c1 | – | · | – | · | – | ·
O=C(NCC(c1ccco1)N1CCCC1)c1cc(S(=O)(=O)N2CCCCC2)ccc1Cl (configuration not stated) | – | – | – | – | – | -40.4
CC(=O)c1c(C)[nH]c(C(=O)CSc2nc3ccccc3n2C)c1C | – | -85.0% | – | – | – | –
COc1ccccc1OCc1ccc(C(=O)OCC2CCCO2)o1 (configuration not stated) | – | -119.1% | – | – | – | –
COc1cc(-c2ccc(Cl)cn2)cc2c1OCCN(C(=O)c1ccccc1-n1cccn1)C2 | · | · | · | · | – | ·
COc1ccc2cc3cc(C(=O)NCc4cccnc4)oc3nc2c1 | – | – | – | – | – | -68
Cc1cccc(NC(=S)N(Cc2ccco2)C(C)c2cccs2)c1 (configuration not stated) | – | – | – | – | – | –
C#CCC(Cc1cnc2nc(N)nc(N)c2n1)c1ccc(C(=O)N[C@@H](CCC(=O)O)C(=O)O)cc1 (some centres not stated) | · | · | – | · | – | ·
C/C(=C\C(=S)Nc1ccccc1)Nc1ccccc1 | – | – | – | – | – | –
COc1cccc(/C=N/n2c(C3CCCCC3)n[nH]c2=S)c1OC | – | – | ? | – | – | –
CCOc1ccc(CCN2C(=O)C(=O)N([C@@H](Cc3ccccc3)CN3CCC[C@H]3CN3C(=O)C(=O)NC[C@@H]3Cc3ccc(O)cc3)C[C@@H]2Cc2ccc(O)cc2)cc1 | · | – | – | · | · | –
Cc1ccc(C(=O)Nc2cccc(-c3nc(CNC(=O)C4CCCCC4)c(C)o3)c2)s1 | · | · | · | · | – | ·
CCNC(=O)/C(C#N)=C/c1c(N2CCN(C)CC2)nc2c(C)cccn2c1=O | – | – | – | – | – | –
N#CC1=C(N)C2=CCCC[C@H]2[C@H](c2ccccc2)C1(C#N)C#N | 23µM | – | – | – | – | –
COc1ccccc1C1CN(Cc2cccnc2)Cc2ccccc2O1 (configuration not stated) | · | · | · | · | – | ·
O=C(/C=C/c1cccc([N+](=O)[O-])c1)c1ccc([N+](=O)[O-])o1 | ? | – | – | · | – | –
Cc1cc(-c2cc(F)cc3c2OC(CNC(=O)CCn2cncn2)C3)ccc1F (configuration not stated) | · | · | · | · | – | ·
O=C(NCCc1ccccn1)C1CC12CCN(C(=O)c1ccc(F)cc1Cl)CC2 (configuration not stated) | · | · | · | · | – | ·
COC(=O)C1CCN(Cc2ccc3c(c2)CN(C(=O)c2ccc4nc(C)c(C)nc4c2)CCO3)CC1 | · | · | · | · | – | ·
